A short description of test [1]: ATG_XTT_Cytotoxicity: Cytotoxicity Assessment in the Attagene TRANS-FACTORIAL HepG2 Assay (AID 2283584). The method, boiled down:
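HepG2 human liver cells, transiently transfected with multiple GAL4-UAS reporter units, were dosed and read at 24 h by XTT as cell number. Loss of signal was fitted relative to DMSO negative control baseline.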

Test [2] in a line: TOX21_p53_BLA_p2_viability: Viability Assessment in the Tox21 HCT-116 p53 Agonism Beta-lactamase Assay, Phase 2 (AID 2283591).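 Note: compound exposure lasted 16 h at 37 °C; actives lower the ATP signal meaning cytotoxicity.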 The method, boiled down:
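HCT116 p53-bla cells, 4000/well, dosed after 5 h plating (217-fold dilution of DMSO stocks) and incubated 16 h at 37C. Viability taken as cellular ATP by CellTiter-Glo luminescence after 30 min RT; signal loss marks cytotoxicity.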

Test [3] has as its target Cellular tumor antigen p53 (Homo sapiens) (UniProt P04637). The test is described as follows: TOX21_p53_BLA_p2_ratio: Tox21 HCT-116 p53 Agonism Beta-lactamase Assay, Ratio, Phase 2 (AID 2283592). The method in brief:
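Ratio endpoint: beta-lactamase cleavage of CCF4-AM, blue (460 nm) over green (530 nm). HCT116 reporter line; 16 h treatment, 37C; substrate 2 h RT.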

For test [4] the target is unchanged. The test is described as follows: TOX21_p53_BLA_p3_ratio: Tox21 HCT-116 p53 Agonism Beta-lactamase Assay, Ratio, Phase 3 (AID 2283596). The method, boiled down: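 Cells were seeded at 4000/well, rested 5 h at 37C, then dosed with DMSO compound solutions (217-fold dilution) for 16 h. CCF4-AM substrate was loaded for 2 h at room temperature, and the 460/530 nm emission ratio was fitted for gain of signal versus DMSO.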

Test [5] has the same target. The test is described as follows: TOX21_p53_BLA_p5_ratio: Tox21 HCT-116 p53 Agonism Beta-lactamase Assay, Ratio, Phase 5 (AID 2283599). The method in brief:
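HCT-116 p53-bla cells (4000/well) plated 5 h, dosed with compound (217-fold DMSO dilution) for 16 h at 37 C; CCF4-AM substrate 2 h at room temperature. Activity is the 460/530 nm emission ratio (405 nm excitation), fitted in gain-of-signal direction versus DMSO.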

The nature of test [6]: TOX21_p53_BLA_p5_viability: Viability Assessment in the Tox21 HCT-116 p53 Agonism Beta-lactamase Assay, Phase 5 (AID 2283600). The method in brief: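 Luciferase-coupled ATP quantitation of cells treated for 16 h (37C, 5% CO2) with test chemicals delivered in DMSO via a 217-fold dilution; 4000 cells/well; reagent incubated 30 min at room temperature before luminescence reading.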

Test [7] concerns the target Cellular tumor antigen p53 (Homo sapiens) (UniProt P04637). The test is described as follows: TOX21_p53_BLA_p4_ratio: Tox21 HCT-116 p53 Agonism Beta-lactamase Assay, Ratio, Phase 4 (AID 2283601). The method, boiled down:
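HCT-116 p53 beta-lactamase reporter cells (4000/well) preincubated 5 h, then compound (217-fold dilution of DMSO stock) for 16 h at 37C. CCF4-AM substrate added 2 h at room temperature; 460/530 nm emission ratio fitted upward versus DMSO.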

The nature of test [8]: TOX21_p53_BLA_p3_viability: Viability Assessment in the Tox21 HCT-116 p53 Agonism Beta-lactamase Assay, Phase 3 (AID 2283593).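 Note: cells exposed to compound for 16 h before reading.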 The method in brief: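 HCT116 cells, 4000/well, dosed 5 h after plating by pin transfer (217-fold dilution from DMSO stock) and incubated 16 h at 37C, 5% CO2. Viability read as ATP luminescence with CellTiter-Glo after 30 min at room temperature.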

Test [9] is described as follows: TOX21_p53_BLA_p4_viability: Viability Assessment in the Tox21 HCT-116 p53 Agonism Beta-lactamase Assay, Phase 4 (AID 2283597).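 Note: hits lower the luminescence signal meaning cytotoxicity.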 The method, boiled down: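 Cytotoxicity was inferred from loss of CellTiter-Glo luminescence. HCT116 cells had been dosed with compounds after 5 h plating, incubated 16 h at 37C and 5% CO2, and exposed to the CCF4-AM substrate for 2 h.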

Records with an inconclusive call do not appear. Activity calls are given as the source filed them. Rule for the calls: active = hit-call score of the fitted dose curve at least 0.9, where 1 is the maximum; inconclusive = response in the unintended direction; inactive = score below 0.9.

Cellular tumor antigen p53 (Homo sapiens), sequence (P04637 whole entry, looked up): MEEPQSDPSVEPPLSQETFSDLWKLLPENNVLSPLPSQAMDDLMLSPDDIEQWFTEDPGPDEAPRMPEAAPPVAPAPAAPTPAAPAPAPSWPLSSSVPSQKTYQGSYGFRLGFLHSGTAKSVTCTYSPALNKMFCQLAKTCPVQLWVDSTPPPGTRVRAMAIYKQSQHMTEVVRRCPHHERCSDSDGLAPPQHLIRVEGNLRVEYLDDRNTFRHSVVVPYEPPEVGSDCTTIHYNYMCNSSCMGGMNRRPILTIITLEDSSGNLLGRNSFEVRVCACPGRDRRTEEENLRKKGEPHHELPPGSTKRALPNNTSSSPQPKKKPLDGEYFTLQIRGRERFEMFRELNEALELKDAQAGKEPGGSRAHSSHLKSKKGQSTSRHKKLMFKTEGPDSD

On to `CCCCNC(=O)NS(=O)(=O)c1ccc(N)cc1`, for which the call in test [1], in test [2], in [3], in [4], in [5] and in [6] was inactive. Besides, the result in test [7] was inactive.
With `Cc1ncc([N+](=O)[O-])n1C`, the molecule was classed as inactive in [1], in [8], in test [4], in [9], in test [6] and in test [7].
In the case of `O=C(O)c1cn(-c2ccc(F)cc2)c2cc(N3CCNCC3)c(F)cc2c1=O`, the outcome in test [1], in test [8], in test [4], in [5] and in test [7] was inactive.
On to `COc1ccc(OC)c(OC)c1`, for which the call in test [1], in [8], in [4], in test [5], in test [6] and in test [7] was inactive.
`COc1ccc(NC(=O)CC(C)=O)cc1`: the result in test [1], in [3], in [8], in [4], in test [5] and in test [6] was inactive. The result in test [7] was inactive.
As for `C=C(C)C(=O)NCCCN(C)C`, the call in test [1], in [3], in test [8], in [4], in test [5] and in test [6] was inactive. Moreover, the result in [7] was inactive.
For `CCO[Si](CCCS)(OCC)OCC`, the molecule was classed as inactive in [1], in test [8] and in test [5].
For `CCCCCCCCCCCCCCCC(=O)OC[C@H](O)[C@H]1OC(=O)C(O)=C1O`, the call in [1], in test [3], in test [8], in test [4], in test [6] and in test [7] was inactive.
Take `CCCc1ccccc1O`: the molecule was classed as inactive in test [1], in [8], in test [4], in test [5], in test [6] and in test [7].
In the case of `COC(C(=O)O)c1ccccc1` (centres undefined), the call in [1], in test [3] and in test [9] was inactive.
With `COc1ccc(O)cc1`, the result in test [1], in test [8], in test [9], in [5], in test [6] and in test [7] was inactive.
As for `COc1cc(C=O)ccc1OC(=O)C(C)C`, the outcome in [1], in test [3], in [4], in test [5] and in test [7] was inactive.
For the molecule `O=C1CCCCCCCCCCOCCCCO1`, the molecule was classed as inactive in test [1], in test [4], in test [9], in test [5], in test [6] and in [7].
Regarding `CC(C)(C)c1n[nH]c(=S)n(N)c1=O`, the molecule was called inactive in [1], in [3], in test [4], in test [9] and in test [5].
As for `C=C(C)C(=O)OCCOC(=O)CC(C)=O`, the call in test [1], in test [3], in [4], in [5], in test [6] and in [7] was inactive.
One may read the AC50 as the concentration giving half of the maximal activity seen. With `Clc1ccc(Cl)c(Cl)c1Cl`, the molecule was classed as inactive in test [1], in [3], in test [4], in test [9], in [5] and in test [6]. The AC50 in test [7] was 0.000436 µM (active).
Consider `CC(CCO)CCc1ccccc1` (centres undefined), for which the outcome in [1], in test [3], in test [4], in [5] and in [7] was inactive.
For the molecule `NNc1nc(-c2ccc(N)cc2)cs1`, the molecule was called inactive in test [1], in test [3], in [4], in test [9], in test [5] and in [6]. Moreover, the outcome in test [7] was inactive.
As to `Sc1nc(S)nc(S)n1`, the molecule was called inactive in test [1], in test [8], in test [4], in [5] and in test [7].
With `C=C(C)[C@@H]1CCC2=CC(=O)C[C@@H](C)[C@]2(C)C1`, the outcome in test [1], in [3], in test [4], in [5], in test [6] and in [7] was inactive.
`CCC(=O)/C=C/C1C(C)=CCCC1(C)C` (centres undefined): the molecule was called inactive in test [1], in [3], in test [8], in test [4], in test [5] and in test [7].
For `Cc1ccc(C=O)s1`, the molecule was classed as inactive in test [1], in test [3], in [8], in test [9], in test [5] and in [6]. In addition, the outcome in [7] was inactive.
Take `CCC(C)(O)CCC=C(C)C` (centres undefined): the molecule was called inactive in test [1], in test [3], in test [4], in [9], in test [5] and in test [6]. Moreover, the outcome in test [7] was inactive.
Take `Cc1ccc2ccccc2n1`: the outcome in test [1], in test [3], in test [8], in test [4], in test [5] and in test [6] was inactive. For the same molecule, the outcome in [7] was inactive.
Regarding `C=CC(C)(O)CCC=C(C)CCC=C(C)C` (centres undefined), the molecule was classed as inactive in test [1], in test [3], in test [4] and in test [5].
Regarding `OCCCCCO`, the result in test [1], in test [4], in [5], in test [6] and in test [7] was inactive.
In the case of `OCCN1CCNCC1`, the molecule was classed as inactive in test [1], in test [3], in test [4], in test [5], in [6] and in test [7]. In addition, the AC50 in test [8] is 82.8 µM (active).
Regarding `O=C(O)C[C@H](O)C[C@H](O)/C=C/c1c(C2CC2)nc2ccccc2c1-c1ccc(F)cc1`, the molecule was classed as inactive in [1], in test [3], in test [4], in [5], in [6] and in [7].
Regarding `CC(=O)OCCC(C)CC(C)(C)C` (centres undefined), the molecule was called inactive in test [1], in [8], in test [4], in test [9], in test [5] and in test [6]. Besides, the result in test [7] was inactive.
On to `ClCCCl`, for which the molecule was classed as inactive in test [1], in [3], in test [8], in test [4], in test [9] and in test [6]. In addition, the outcome in test [7] was inactive.
For `CCCCCCCCCCCCSC`, the result in [1], in [8], in test [9], in test [5], in test [6] and in test [7] was inactive.
`C=CC(=O)NCOCC(C)C`: the outcome in [1], in test [8], in test [6] and in [7] was inactive.
Turning to `COc1ccc(Cl)cc1C`, the call in test [1], in [3], in [4] and in [5] was inactive.
For the molecule `CC[C@]12CCCN3CCc4c(n(c5ccccc45)[C@@](O)(C(=O)OC)C1)[C@@H]32`, the call in [1], in test [3], in test [4], in test [5], in [6] and in test [7] was inactive.
In the case of `CC(C)=CCCC(C)CC=O` (centres undefined), the result in test [1], in test [4], in test [5] and in test [7] was inactive.
Regarding `CO[Si](CCCn1c(=O)n(CCC[Si](OC)(OC)OC)c(=O)n(CCC[Si](OC)(OC)OC)c1=O)(OC)OC`, the molecule was classed as inactive in test [1], in test [3], in [8] and in [7].
`C=C[Si](OCC)(OCC)OCC`: the molecule was classed as inactive in test [1], in [8] and in test [7].
In the case of `CCCCCCCCCOC(C)=O`, the result in [1], in test [3], in test [4], in [9], in test [5] and in test [6] was inactive. For the same molecule, the outcome in test [7] was inactive.
As to `O=Cc1ccc(Cl)c([N+](=O)[O-])c1`, the molecule was classed as inactive in test [1], in test [3], in [4], in test [9], in [5] and in [7].
As to `CCCCN`, the molecule was called inactive in [1], in test [8], in test [4], in test [9] and in test [5].
Turning to `O=C1O[C@@H]2[C@@H](O)[C@H](O)O[C@@H]2[C@H]1O`, the outcome in test [1], in [3], in test [4], in test [5], in test [6] and in test [7] was inactive.
In the case of `NC(=O)Nc1ccc(Cl)cc1`, the outcome in [1], in test [4] and in test [7] was inactive.
For the molecule `CCC(C(=O)NC(N)=O)c1ccccc1` (centres undefined), the result in [2], in test [3], in test [4], in test [5], in test [6] and in test [7] was inactive.
For `CCCC/C=C\CCCCCCCCCC=O`, the result in [2], in test [3], in test [8], in test [4], in test [9] and in test [5] was inactive. Besides, the result in test [6] and in test [7] was inactive.

Values taken from PubChem BioAssay (EPA / NIEHS).
